# Hits are enriched below; roughly 13% of the tested compounds scored in any of these assays.
# Shiga toxin inh – blocks Shiga toxin action in Vero cells. 9.2% of 290,000 active. inhibition, % at 38.7 µM. AID 2315. Vero cells, Shiga toxin protein synthesis inhibition reporter; in the data active = inhibition mostly above about 28%, no sharp cut-off; inactive = mostly below about 43%; also: 0% is about no effect
# MARV entry inh – inhibitors of Marburg virus binding or cell entry. Marburg virus pseudotyped entry inhibition, cell reporter. Potency, µM (titrated, usually from 37.8 µM), inactives show at the highest dose activity change, negative = inhibition, usual class: inhibitors. 1.8% of 300,000 active. AID 540276; calls by dose curve; tested in HEK293 cells; also: potency is read from the fitted curve at half-maximal effect; % is scaled to controls: 0 for no effect and ±100 for the full control effect
# FMDV antiviral – foot and mouth disease virus antiviral activity; FMDV antiviral cell-based qHTS; Potency, µM (doses to about 57.9 µM), for the others: at the top dose activity change, negative = inhibition, most hits filed as inhibitors; 1.2% of 410,000 active; AID 1159524; calls by dose curve; tested in HEK293T cells; also: read-out not given here; potency is read from the fitted curve at half-maximal effect; % is scaled to controls: 0 for no effect and ±100 for the full control effect; nearly all actives have a fitted effect of over 45% in size
# LASV entry inh – inhibitors of Lassa virus binding or cell entry; Lassa virus pseudotype entry inhibition, cell reporter; Potency, µM (titrated, usually from 37.9 µM), for inactives: at the highest dose activity change, negative = inhibition, most hits filed as inhibitors; 1.2% of 300,000 active; AID 540256; calls by dose curve; tested in HEK293 cells; also: potency is read from the fitted curve at half-maximal effect; % is scaled to controls: 0 for no effect and ±100 for the full control effect; nearly all actives have a fitted effect of over 50% in size
# CHX counter – counter-screen for Shiga toxin inhibitors: cycloheximide protein synthesis inhibition. cell reporter, cycloheximide protein synthesis inhibition counterscreen. AID 2314. max response, %. 12% of 300,000 active; in the data active = max response mostly above about 13%, no sharp cut-off; inactive = mostly below about 14%; also: read at 38.3 µM for the half of the compounds with a filed dose; 0% is about no effect
# HCV inhibitor – blocks hepatitis C virus. Huh7.5.1 HCVcc-Cre infection, luciferase reporter, 44 h. Potency, µM (doses to about 41.8 µM), inactives show top-dose activity change, negative = inhibition, hits mostly inhibitors. 3.4% of 340,000 active; also: potency is read from the fitted curve at half-maximal effect; % is scaled to controls: 0 for no effect and ±100 for the full control effect
#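 HCVcc-Cre virus at an moi near 0.5 was added right after compound to cells cultured 4 h from seeding (1,000 cells/well). Luciferase activity was determined 44 h later, 15 min after substrate addition at RT.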
# HCV inh confirm – confirmation of hepatitis C virus inhibitors | Potency, µM (highest dose often 41.8 µM), for the others: at the top dose activity, negative = inhibition, hits mostly inhibitors | 78% of 640 active | HCVcc-Cre infectious virus cell assay, luciferase, inhibition | shares compounds with HCV inhibitor; also: potency is read from the fitted curve at half-maximal effect; nearly all actives have a fitted effect of over 80% in size
# HCV host tox – host cell cytotoxicity counter-screen for HCV inhibitors. shares compounds with HCV inhibitor. HCV host cell line cytotoxicity counterscreen. Potency, µM (series often up to 41.8 µM), for the others: at the top dose activity change, negative = cytotoxicity, hits mostly inhibitors. 22% of 640 active. AID 720576;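 also: potency is read from the fitted curve at half-maximal effect; 44 h compound exposure; % is scaled to controls: 0 for no effect and ±100 for the full control effect; nearly all actives have a fitted effect of over 55% in size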
# * = called active by the depositor; ? = inconclusive; · = not tested or not shown; ! = not confirmed by another sample; [ ] = another dose, or the depositor's remark. Unless noted, calls follow the shape of the dose curve; as a rule, active = well fitted curve in the direction sought with a large enough effect; inconclusive = small, poorly fitted or top-dose-only effect, or another doubt; inactive = no such curve, though single readings can be large; an effect the other way counts as inactive or inconclusive.
SMILES,Shiga toxin inh,MARV entry inh,FMDV antiviral,LASV entry inh,CHX counter,HCV inhibitor,HCV inh confirm,HCV host tox
CCN(CC)CCn1c(NCc2ccc(C)o2)nc2ccccc21,-11.9,?,-6.8%,19.1%,-1.6,21.6%,·,·
COc1cccc(C(=O)Nc2ccc3nc(N4CCOCC4)cc(C)c3c2)c1,8.6,·,-8.9%,·,-2.2,?,2.8µM*,16.9%
COc1ccc(CCNC(=O)/C(C#N)=C/c2ccc(OCC(=O)NCC3CCCO3)cc2)cc1OC (configuration not stated),-6.8,-21.7%[14.2 µM],?,6.7%,-2.3,0.6%,·,·
Cc1cc(C(F)(F)F)c(C#N)c(N2CCOCC2)n1,-17.7,?,-15.9%,1.8%,8.5,10.1%,·,·
Nc1ccc2c(c1)C(=O)c1ccc(Br)cc1-2,·,16.9%,-0.5%,2.7%,·,?,-19.7%,-9.9%
CCn1c(SCC(=O)c2ccccc2)nc2c(c1=O)SC(C)C2 (configuration not stated),6.6,0.1%,-11.7%,?,2.4,?,?,22.2%
COc1ccc(CNC(=O)c2ccc3c(=O)n4c(nc3c2)CCCCC4)cc1OC,·,?,?,?,·,?,7.91µM*,?
Cc1cccc2[nH]c(CN(C)Cc3nc(CC4CC4)no3)nc12,17.9,4.2%[46.1 µM],0.0%,-5.6%[46.1 µM],-1.7,21.4%,·,·
c1ccc(OCc2nn3c(-c4ccco4)nnc3s2)cc1,18.1,6.3%,3.5%,19.2%,1.8,16.2%,·,·
Oc1ccc(/C=N/NP(=S)(c2ccccc2)c2ccccc2)cc1O,24.3,6.5%,36.4%,19.5%,8.5,7.5%,·,·
O=C(NC(Nc1ncc(S(=O)(=O)c2ccc([N+](=O)[O-])cc2)s1)(C(F)(F)F)C(F)(F)F)c1ccc(Cl)cc1,-11.1,3.16µM*,?,?,8.4,4.47µM*,4.45µM*,7.91µM*
Cc1ccc(C(=O)OCC(=O)NC(=O)c2cccn2C)cc1[N+](=O)[O-],-1.5,·,-16.1%,·,-3.8,-24.1%,·,·
COc1ccc(CN2CCC(N(CCc3ccccc3)Cc3ccccc3)CC2)c(OC)c1,-15.4,?,17.8µM*,·,-3.7,2.51µM*,7.05µM*,?
COc1ccc(NC(=O)c2cc(-c3cc(C)cc(C)c3O)n[nH]2)cc1Cl,6.2,?,?,0.0%,-3.1,8.91µM*,14.1µM*,?
Cc1nn2c(NCCCN(C)C)c3c(nc2c1-c1ccccc1)CCCC3,-3.4,7.08µM*,-13.7%,?,-2.0,2µM*,7.05µM*,5.9%
Cc1ccc2c(c1)[C@H]1[C@H](CO2)[C@H](c2ccccc2)[C@]2(C)C(=O)N(Cc3ccc(F)cc3)CC(=O)N12,·,·,?,·,·,?,?,23.7%
CC(=O)Oc1ccc(N2C(=O)CCC2=O)cc1,-5.4,0.8%,-3.5%,?,-1.3,8.2%,·,·
CCCCCc1c(-c2ccc(Cl)cc2)ncn1CCc1ccccc1OC,·,·,-1.2%,·,·,·,·,·
Cc1ccc(N(C(=O)Cn2nnc3ccccc32)C(C(=O)NCc2ccco2)c2ccc(C)o2)cc1 (configuration not stated),5.1,?,-2.7%,0.7%,-3.1,7.5%,·,·
COc1ccc(Cn2cnc3c(NS(C)(=O)=O)c(C)c(C)cc32)cc1,-1.2,-21.8%,?,-19.4%,-1.2,3.16µM*,0.0112µM*,5.2%
CN(C)c1ccc2c3c(cccc13)C(=O)N(c1ccccc1)C2=O,14.3,·,·,·,15.1,·,·,·
O=C(CSc1nccc(=O)[nH]1)NC1CCCc2ccccc21 (configuration not stated),-0.6,-5.9%[46.1 µM],-6.5%,-15.6%,-1.5,41.5%,·,·
CCOC(=O)N1CCN(C(=O)CSCC(=O)Nc2nc(-c3ccc4c(c3)OCO4)cs2)CC1,25.9,?,?,7.2%,16.3,?,15.8µM*,-24.3%
CCOC(=O)c1c(CN2CCN(CCO)CC2)n(C)c2cc(Br)c(OC)cc12,-13.3,8.2µM*!,-1.4%,?,-4.7,2.82µM*,9.95µM*,19.3%
CCOc1cc(/C=C/C(=O)Nc2ccc(C(=O)NCCN(CC)CC)cc2)ccc1OCC(C)C,-2.6,18.3µM*,?,?,6.4,3.16µM*,15.8µM*,35.3µM*
SMILES,Shiga toxin inh,MARV entry inh,FMDV antiviral,LASV entry inh,CHX counter,HCV inhibitor,HCV inh confirm,HCV host tox
COc1ccc(-n2cc(-c3ccc(C)cc3)[n+]3c2SCC3)cc1,-9.2,1.26µM*,11.2µM*,?,-8.2,?,12.5µM*,12.5µM*
CC(C)(C)c1cc[n+](C2=C([O-])c3ccccc3C(=O)/C2=N\S(=O)(=O)c2cccs2)cc1,72.9*,10µM*,8.91µM*,?,40.6*,2.82µM*,25µM*,?
COc1ccc(NS(=O)(=O)c2ccc3nc(COc4ccc5ccccc5c4)[nH]c3c2)cc1,-16.4,?,?,?,-3.3,7.94µM*,19.9µM*,-90.7%
COc1cc(NC(C)CCCN)c2ncccc2c1Oc1ccccc1 (configuration not stated),-4.7,?,-20.5%,10.9%,-3.6,7.94µM*,19.9µM*,-18.0%
O=c1c(-c2nnc(SCc3ccc(Cl)cc3)o2)cccn1Cc1ccccc1,-7.6,?,-9.6%,?,-1.4,3.55µM*,12.5µM*,?
C[C@@H](CSc1ccc(Br)cc1)CN1CC[C@H](NC(=O)OCc2ccccc2)CCC1=O,·,·,25.1µM*,·,·,4.47µM*,14.1µM*,-62.7%
COCCn1c(SCC(=O)N2CCCc3ccccc32)nc2ccccc2c1=O,-13.6,?,-3.8%,-20.8%,-1.7,-17.2%,·,·
COC(=O)c1cn(-c2ccccc2)nc1-c1ccc(OC)c(OC)c1,-4.1,·,-0.1%,·,1.7,7.94µM*,14.1µM*,50.0%
Cc1cnccc1CN(C)Cc1nc(Cc2ccccc2Cl)no1,-15.7,3.0%[46.1 µM],?,?,12.0,?,·,·
COc1ccccc1CC(=O)Nc1cc2oc3ccccc3c2cc1OC,20.5,?,·,4.1%,24.9*,3.98µM*,12.5µM*,22.0%
O=C(O)c1cn[nH]c1-n1cnnn1,12.7,22.1%,11.7%,5.9%,-3.1,3.3%,·,·
Cc1nc(-c2ccc(C(=O)Nc3cccc(Br)c3)cc2)cs1,56.1*,·,-39.9%,·,33.3*,4.47µM*,2.8µM*,3.96µM*
NC(N)=NC(N)=NCCc1ccccc1,-2.0,-36.7%,-22.7%,-13.3%,-0.2,3.16µM*!,2.8µM*,?
COCCN(Cc1cc2cc(C)ccc2nc1Cl)C(=O)Nc1ccccc1C,-11.4,-15.5%,·,-21.0%,-1.2,-29.2%,·,·
CCCC(=O)NC(=S)Nc1ccc(N2CCN(C(=O)c3cccs3)CC2)cc1,-3.9,?,?,?,10.0,0.794µM*,?,21.9%
COc1cccc(F)c1C(=O)NC(=O)Nc1ccc2nc(C)oc2c1,6.8,7.7%[46.1 µM],33.6%,-7.6%[46.1 µM],6.2,-0.7%,·,·
COc1cc(/C=N/NC(=O)c2ccc(CN3C(=O)c4cccc5cccc3c45)cc2)cc(OC)c1O,-2.3,·,-24.7%,·,-0.2,?,?,-9.4%
COc1ccc(CNc2ncnc3cc(Cl)ccc23)cc1,0.2,?,?,?,-2.0,8.91µM*,25µM*,?

# Source: PubChem BioAssay (National Center for Advancing Translational Sciences (NCATS))
